Drawing on ChEMBL document CHEMBL1961873, “Compounds: GSK PKIS; Assays: Nanosyn kinase panel” (2012), this text covers inhibition for two molecules.

Experiment [1] deals with Protein kinase C gamma type (Homo sapiens) (UniProt P05129). The following applies: at 1 µM.
The target of experiment [2] is T1, Protein kinase C iota type (Homo sapiens) (UniProt P41743).
T1 sequence (whole entry): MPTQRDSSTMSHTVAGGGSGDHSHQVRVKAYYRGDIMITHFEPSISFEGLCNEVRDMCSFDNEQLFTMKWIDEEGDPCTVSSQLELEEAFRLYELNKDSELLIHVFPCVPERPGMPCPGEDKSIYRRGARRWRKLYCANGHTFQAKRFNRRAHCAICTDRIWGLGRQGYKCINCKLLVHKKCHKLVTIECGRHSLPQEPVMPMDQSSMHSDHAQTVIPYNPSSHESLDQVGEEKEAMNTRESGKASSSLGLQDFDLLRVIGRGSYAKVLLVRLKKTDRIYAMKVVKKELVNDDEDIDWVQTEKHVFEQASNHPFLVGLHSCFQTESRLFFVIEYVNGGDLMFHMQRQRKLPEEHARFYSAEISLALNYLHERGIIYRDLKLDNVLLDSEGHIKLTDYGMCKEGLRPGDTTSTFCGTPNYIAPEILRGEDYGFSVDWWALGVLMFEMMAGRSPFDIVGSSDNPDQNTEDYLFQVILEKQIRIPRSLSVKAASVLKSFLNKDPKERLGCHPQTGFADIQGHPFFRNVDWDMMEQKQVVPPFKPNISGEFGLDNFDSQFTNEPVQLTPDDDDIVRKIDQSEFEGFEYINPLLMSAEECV
The following applies: at 0.1 µM.

Experiment [3] deals with T1, Protein kinase C iota type (Homo sapiens). Particulars: at 1 µM.
For experiment [4], the target named is Protein kinase C theta type (Homo sapiens) (UniProt Q04759). The following applies: at 0.1 µM.
Sequence of Protein kinase C theta type (Homo sapiens) (Q04759 whole entry, looked up): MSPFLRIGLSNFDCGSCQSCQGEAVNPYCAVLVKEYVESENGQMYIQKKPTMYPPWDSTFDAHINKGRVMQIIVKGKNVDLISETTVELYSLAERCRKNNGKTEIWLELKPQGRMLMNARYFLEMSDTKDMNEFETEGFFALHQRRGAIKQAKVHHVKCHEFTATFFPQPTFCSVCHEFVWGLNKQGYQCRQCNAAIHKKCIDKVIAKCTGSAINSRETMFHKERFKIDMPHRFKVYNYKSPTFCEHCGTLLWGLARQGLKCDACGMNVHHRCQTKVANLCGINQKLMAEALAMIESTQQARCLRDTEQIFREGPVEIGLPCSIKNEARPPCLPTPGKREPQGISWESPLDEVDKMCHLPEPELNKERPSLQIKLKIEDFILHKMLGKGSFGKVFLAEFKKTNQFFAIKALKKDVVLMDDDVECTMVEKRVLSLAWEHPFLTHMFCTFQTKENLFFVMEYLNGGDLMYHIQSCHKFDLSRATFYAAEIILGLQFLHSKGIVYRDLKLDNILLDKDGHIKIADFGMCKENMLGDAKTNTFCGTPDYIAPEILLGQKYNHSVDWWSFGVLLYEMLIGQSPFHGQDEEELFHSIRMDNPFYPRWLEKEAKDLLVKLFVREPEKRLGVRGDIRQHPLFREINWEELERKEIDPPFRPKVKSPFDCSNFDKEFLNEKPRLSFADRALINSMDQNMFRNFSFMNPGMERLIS
Experiment [5] shares this target. Particulars: at 1 µM.
Experiment [6] concerns the target Protein kinase C beta type (Homo sapiens) (UniProt P05771). Particulars: at 0.1 µM.
Experiment [7] shares this target. The following applies: at 1 µM.
Experiment [8] has as its target T2, Serine/threonine-protein kinase D1 (Homo sapiens) (UniProt Q15139).
T2 sequence (whole entry): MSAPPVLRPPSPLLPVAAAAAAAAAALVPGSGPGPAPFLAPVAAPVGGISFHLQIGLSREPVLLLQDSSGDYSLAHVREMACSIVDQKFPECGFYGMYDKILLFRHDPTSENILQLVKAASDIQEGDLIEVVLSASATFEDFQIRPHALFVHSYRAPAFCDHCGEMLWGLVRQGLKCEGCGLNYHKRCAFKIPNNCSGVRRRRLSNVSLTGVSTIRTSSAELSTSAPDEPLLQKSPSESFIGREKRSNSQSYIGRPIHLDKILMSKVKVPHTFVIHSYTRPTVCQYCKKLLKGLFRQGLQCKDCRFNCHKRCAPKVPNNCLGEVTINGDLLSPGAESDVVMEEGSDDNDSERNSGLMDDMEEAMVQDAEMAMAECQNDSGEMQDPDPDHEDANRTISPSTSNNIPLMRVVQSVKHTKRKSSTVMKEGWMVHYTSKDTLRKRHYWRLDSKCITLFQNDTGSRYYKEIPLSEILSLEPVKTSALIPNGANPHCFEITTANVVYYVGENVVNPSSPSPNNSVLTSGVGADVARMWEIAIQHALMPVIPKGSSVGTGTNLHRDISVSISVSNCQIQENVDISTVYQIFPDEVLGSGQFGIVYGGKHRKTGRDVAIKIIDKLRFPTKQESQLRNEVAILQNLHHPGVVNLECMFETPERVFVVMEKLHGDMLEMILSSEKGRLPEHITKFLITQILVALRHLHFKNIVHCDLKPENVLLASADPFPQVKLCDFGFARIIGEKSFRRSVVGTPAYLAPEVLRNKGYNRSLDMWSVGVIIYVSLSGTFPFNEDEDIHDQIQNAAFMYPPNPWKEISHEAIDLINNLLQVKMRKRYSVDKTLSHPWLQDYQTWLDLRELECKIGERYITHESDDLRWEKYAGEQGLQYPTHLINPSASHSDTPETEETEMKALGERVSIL
Particulars: at 0.1 µM.

Experiment [9] concerns the target T2, Serine/threonine-protein kinase D1 (Homo sapiens). The following applies: at 1 µM.
Experiment [10] concerns the target T3, Serine/threonine-protein kinase D2 (Homo sapiens) (UniProt Q9BZL6).
T3 sequence (whole entry): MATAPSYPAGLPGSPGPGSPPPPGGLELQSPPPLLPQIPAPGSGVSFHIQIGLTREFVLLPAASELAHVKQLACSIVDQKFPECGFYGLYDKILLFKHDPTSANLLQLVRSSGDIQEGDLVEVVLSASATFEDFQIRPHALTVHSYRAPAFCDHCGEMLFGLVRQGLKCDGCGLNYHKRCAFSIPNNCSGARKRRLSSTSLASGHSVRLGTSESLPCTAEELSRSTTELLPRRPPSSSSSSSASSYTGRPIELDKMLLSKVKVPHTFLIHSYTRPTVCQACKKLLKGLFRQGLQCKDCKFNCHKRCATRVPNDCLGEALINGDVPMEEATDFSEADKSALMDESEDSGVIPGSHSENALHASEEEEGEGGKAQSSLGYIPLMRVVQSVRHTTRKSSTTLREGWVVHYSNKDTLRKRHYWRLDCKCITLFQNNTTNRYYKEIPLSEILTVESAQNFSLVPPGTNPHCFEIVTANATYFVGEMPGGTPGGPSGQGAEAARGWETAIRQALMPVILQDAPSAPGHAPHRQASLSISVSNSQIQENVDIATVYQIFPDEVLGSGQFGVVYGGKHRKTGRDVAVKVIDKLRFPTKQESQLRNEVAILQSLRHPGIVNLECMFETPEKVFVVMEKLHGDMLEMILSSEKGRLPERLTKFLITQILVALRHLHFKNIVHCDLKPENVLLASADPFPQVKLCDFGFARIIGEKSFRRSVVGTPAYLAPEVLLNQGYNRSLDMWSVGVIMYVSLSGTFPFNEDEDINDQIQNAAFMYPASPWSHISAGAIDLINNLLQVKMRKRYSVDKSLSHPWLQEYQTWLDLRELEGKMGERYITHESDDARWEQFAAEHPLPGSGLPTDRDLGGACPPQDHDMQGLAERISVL
Particulars: at 0.1 µM.

The target in experiment [11] is T3, Serine/threonine-protein kinase D2 (Homo sapiens). The following applies: at 1 µM.
Experiment [12] has as its target T4, Serine/threonine-protein kinase D3 (Homo sapiens) (UniProt O94806).
T4 sequence (whole entry): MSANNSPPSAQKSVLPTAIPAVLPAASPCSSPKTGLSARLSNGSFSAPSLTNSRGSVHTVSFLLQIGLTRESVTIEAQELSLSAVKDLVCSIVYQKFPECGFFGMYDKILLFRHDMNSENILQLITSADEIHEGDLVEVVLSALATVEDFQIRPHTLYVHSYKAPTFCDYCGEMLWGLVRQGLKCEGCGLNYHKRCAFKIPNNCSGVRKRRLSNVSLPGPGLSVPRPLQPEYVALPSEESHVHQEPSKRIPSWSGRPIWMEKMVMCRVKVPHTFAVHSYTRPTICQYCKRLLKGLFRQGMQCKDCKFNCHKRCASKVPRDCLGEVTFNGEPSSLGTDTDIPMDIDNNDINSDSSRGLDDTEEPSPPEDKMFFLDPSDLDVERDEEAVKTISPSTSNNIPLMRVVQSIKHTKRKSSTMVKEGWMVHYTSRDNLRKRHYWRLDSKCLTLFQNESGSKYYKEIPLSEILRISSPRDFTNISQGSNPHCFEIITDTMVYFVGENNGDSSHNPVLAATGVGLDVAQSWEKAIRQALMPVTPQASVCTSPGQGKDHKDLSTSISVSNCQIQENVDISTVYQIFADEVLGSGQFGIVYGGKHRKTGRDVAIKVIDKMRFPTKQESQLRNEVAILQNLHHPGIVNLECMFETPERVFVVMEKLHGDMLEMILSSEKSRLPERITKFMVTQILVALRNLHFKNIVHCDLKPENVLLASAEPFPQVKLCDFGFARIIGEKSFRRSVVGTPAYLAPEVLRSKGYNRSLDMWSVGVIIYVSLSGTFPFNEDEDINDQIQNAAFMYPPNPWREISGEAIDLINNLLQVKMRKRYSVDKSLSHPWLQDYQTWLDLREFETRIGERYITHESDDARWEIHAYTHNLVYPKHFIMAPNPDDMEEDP
Particulars: at 0.1 µM.

Experiment [13] has as its target T4, Serine/threonine-protein kinase D3 (Homo sapiens). Particulars: at 1 µM.
Experiment [14] has as its target T5, cGMP-dependent protein kinase 1 (Homo sapiens) (UniProt Q13976).
T5 sequence (whole entry): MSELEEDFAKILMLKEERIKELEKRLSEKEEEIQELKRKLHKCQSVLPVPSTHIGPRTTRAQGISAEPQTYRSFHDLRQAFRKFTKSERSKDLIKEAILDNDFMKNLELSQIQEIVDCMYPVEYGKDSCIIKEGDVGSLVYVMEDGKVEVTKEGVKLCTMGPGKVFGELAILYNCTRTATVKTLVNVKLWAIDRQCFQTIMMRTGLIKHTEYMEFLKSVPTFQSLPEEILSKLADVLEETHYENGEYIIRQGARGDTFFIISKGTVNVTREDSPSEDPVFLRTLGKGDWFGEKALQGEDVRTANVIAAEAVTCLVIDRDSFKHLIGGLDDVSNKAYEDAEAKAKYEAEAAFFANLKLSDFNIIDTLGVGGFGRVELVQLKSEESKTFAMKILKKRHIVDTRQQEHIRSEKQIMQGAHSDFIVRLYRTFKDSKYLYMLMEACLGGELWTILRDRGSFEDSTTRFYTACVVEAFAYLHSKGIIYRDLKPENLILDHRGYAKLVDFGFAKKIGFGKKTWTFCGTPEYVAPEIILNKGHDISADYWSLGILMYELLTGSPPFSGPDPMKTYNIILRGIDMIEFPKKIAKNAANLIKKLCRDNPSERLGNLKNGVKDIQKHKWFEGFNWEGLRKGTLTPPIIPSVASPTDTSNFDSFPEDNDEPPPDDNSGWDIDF
The following applies: at 0.1 µM.

Experiment [15] concerns the target T5, cGMP-dependent protein kinase 1 (Homo sapiens). The following applies: at 1 µM.
The target of experiment [16] is T6, cGMP-dependent protein kinase 2 (Homo sapiens) (UniProt Q13237).
T6 sequence (whole entry): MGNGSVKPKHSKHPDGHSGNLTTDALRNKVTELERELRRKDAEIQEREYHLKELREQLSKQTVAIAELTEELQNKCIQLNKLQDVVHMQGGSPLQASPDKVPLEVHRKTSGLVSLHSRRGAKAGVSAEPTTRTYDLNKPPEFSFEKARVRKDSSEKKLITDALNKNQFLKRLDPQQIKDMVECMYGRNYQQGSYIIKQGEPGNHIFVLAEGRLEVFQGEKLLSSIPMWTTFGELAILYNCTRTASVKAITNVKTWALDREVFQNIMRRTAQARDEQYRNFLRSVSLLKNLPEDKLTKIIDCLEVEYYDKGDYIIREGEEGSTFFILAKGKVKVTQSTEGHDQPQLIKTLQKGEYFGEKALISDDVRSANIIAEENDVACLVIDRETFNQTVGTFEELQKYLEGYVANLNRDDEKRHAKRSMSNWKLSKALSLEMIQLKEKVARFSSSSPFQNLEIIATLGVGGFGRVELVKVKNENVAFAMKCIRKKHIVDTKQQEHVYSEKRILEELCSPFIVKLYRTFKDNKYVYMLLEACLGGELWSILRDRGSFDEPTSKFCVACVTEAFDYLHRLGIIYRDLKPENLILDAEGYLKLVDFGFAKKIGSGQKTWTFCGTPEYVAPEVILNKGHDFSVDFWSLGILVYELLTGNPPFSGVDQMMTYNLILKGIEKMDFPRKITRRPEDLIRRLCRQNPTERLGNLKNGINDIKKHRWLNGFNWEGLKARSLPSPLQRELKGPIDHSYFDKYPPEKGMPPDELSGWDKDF
Particulars: at 0.1 µM.

In experiment [17] the target is T6, cGMP-dependent protein kinase 2 (Homo sapiens). The following applies: at 1 µM.
In experiment [18] the target is T7, cAMP-dependent protein kinase catalytic subunit PRKX (Homo sapiens) (UniProt P51817).
T7 sequence (whole entry): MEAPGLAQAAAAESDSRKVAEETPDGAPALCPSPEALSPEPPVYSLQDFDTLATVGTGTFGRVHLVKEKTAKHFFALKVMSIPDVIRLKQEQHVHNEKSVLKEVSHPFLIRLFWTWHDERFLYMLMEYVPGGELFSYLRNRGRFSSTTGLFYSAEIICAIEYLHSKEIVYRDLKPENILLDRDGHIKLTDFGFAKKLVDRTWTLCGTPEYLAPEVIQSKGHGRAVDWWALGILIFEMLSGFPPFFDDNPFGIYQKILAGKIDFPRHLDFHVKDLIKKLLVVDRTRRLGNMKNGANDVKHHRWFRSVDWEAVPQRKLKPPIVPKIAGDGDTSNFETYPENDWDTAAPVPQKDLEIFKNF
The following applies: at 0.1 µM.

Experiment [19] deals with T7, cAMP-dependent protein kinase catalytic subunit PRKX (Homo sapiens). Particulars: at 1 µM.
Experiment [20] addresses Rho-associated protein kinase 1 (Homo sapiens) (UniProt Q13464). Particulars: at 0.1 µM.

Sequence of Protein kinase C beta type (Homo sapiens) (P05771 2-671 limits assumed): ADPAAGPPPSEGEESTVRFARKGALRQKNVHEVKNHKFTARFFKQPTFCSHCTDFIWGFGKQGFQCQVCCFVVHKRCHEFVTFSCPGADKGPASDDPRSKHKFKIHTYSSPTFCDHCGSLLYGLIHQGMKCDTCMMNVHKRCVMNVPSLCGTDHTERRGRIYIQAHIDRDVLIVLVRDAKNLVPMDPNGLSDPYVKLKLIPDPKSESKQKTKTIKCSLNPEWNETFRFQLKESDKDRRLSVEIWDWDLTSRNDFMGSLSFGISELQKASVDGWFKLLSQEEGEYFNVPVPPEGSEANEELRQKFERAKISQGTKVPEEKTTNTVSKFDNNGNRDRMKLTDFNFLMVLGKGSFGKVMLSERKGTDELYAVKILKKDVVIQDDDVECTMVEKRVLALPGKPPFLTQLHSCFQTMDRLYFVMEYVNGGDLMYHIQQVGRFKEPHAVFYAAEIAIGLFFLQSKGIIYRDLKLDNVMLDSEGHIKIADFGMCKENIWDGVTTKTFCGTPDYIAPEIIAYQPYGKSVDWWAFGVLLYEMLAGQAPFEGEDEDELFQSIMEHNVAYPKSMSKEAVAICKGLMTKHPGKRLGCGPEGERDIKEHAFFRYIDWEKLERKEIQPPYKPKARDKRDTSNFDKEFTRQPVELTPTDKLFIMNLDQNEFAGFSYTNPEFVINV
Sequence of Rho-associated protein kinase 1 (Homo sapiens) (Q13464 2-1354 limits assumed): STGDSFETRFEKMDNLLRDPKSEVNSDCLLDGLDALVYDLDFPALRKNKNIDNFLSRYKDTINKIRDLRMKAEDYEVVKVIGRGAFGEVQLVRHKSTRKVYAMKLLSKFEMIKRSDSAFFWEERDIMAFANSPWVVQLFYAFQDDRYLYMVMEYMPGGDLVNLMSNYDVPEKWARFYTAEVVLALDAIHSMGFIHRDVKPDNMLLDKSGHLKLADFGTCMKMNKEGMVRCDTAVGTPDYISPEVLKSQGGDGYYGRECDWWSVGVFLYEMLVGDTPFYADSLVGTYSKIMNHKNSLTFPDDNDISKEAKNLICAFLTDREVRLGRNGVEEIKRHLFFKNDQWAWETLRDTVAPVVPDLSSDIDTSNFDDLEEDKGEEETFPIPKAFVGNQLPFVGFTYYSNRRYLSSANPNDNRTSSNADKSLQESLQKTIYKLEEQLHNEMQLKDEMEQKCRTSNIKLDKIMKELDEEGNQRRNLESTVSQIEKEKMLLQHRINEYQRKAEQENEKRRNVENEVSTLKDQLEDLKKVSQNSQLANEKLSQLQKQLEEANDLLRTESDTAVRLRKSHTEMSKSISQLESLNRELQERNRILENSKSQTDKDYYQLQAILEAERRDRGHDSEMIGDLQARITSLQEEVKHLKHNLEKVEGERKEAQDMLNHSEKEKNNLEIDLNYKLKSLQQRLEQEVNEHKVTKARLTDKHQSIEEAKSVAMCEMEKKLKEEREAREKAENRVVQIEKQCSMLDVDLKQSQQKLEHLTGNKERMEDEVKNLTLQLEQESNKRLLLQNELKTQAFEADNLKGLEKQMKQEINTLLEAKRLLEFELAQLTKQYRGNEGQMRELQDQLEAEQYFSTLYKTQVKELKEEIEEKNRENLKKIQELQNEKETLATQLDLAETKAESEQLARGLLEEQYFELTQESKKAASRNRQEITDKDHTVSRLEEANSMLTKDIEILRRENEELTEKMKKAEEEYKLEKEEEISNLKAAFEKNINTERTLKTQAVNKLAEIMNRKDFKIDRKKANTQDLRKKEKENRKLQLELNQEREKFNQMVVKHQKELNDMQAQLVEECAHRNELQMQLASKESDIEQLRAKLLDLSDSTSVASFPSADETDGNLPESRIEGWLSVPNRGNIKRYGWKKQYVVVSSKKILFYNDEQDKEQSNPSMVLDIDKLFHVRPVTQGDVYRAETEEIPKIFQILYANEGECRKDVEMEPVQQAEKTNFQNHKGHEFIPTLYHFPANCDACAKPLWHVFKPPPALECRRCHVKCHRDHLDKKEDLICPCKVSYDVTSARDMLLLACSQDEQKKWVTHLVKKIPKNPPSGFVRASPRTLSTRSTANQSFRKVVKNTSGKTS

For the molecule `[O-][S+]1CCN(Cc2ccc(-c3ccc4ncnc(Nc5ccc(OCc6cccc(F)c6)c(Cl)c5)c4c3)o2)CC1`, the inhibition in [1] turned out to be 1.04%; in experiment [2] it was 3.42%; in experiment [3] it was 2.26%; in experiment [4] it was 2.17%; in [5], 2.74%; in experiment [6], 2.05%. In addition, the inhibition in [7] stood at 2.51%; in [8], 5.58%; in experiment [9], 10.6%; in experiment [10], 4.6%; in experiment [11], 6.63%; in experiment [12] it was 4.66%. For the same molecule, the inhibition in experiment [13] is 6.53%; in experiment [14], 3.87%; in experiment [15] it was 3.85%; in experiment [16], 3.53%; in experiment [17] it was 5.63%; in [18], 2.88%. Further, the results for the inhibition in experiment [19] and in experiment [20] were 2.98% and 2.1%, respectively.

Consider `Fc1ccc(-c2nn3ncccc3c2-c2ccnc(Nc3ccc4c(c3)OCCO4)n2)cc1`, for which the inhibition in experiment [1] was found to be 7.86%; in [2], 0.67%; in experiment [3] it was 3.27%; in [4] it was 1.22%; in experiment [5], 3.8%; in [6] it was 3.86%. Further, the inhibition in experiment [7] stood at 20.1%; in [8] it was 4.89%; in [9], 36.5%; in experiment [10] it was 8.87%; in [11], 52.1%; in [12], 8%. The inhibition was 48.4% in [13]; 2.53% in [14]; 4.25% in experiment [15]; 2.03% in experiment [16]; 3.43% in experiment [17]; 0.43% in experiment [18]. In addition, the values for the inhibition in experiment [19] and in experiment [20] were 0.09% and -0.74%, respectively.
